The source of these data is PubChem BioAssay (NCI).

“And” between values parts separate entries of the source, which are not always exact repeats. Identical values can stand only once. The panel holds about 83,000 compounds, 20% with a hit somewhere; the sample as a whole holds those more often.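 Each cell line was grown in a 96-well plate and treated with one concentration of compound for 48 hours. Values below 10 were considered active.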 The source made the active and inactive calls.

The assay deals with MDA-MB-468 breast. Briefly: NCI-60 one-dose screen, 48 h (100 = growth as untreated, 0 = no growth, -100 = all killed). Particulars: 10 µM unless noted.
Regarding `Cn1cccc1C1CC(=O)N(CCC[Se]C#N)C1=O` (stereo not given), the growth is 13.6% (inactive).

For the molecule `Oc1cc(N2CC2)c(O)cc1N1CC1`, the growth was -62.7% (active).

With `CCCCC1(CCC)C(=O)NC(=S)NC1=O`, the growth is 98.7% (inactive).

Turning to `CO[C@H](C(=O)O)[C@@H]1Cc2cc3cc(OC4CC(OC5CC(O)C(O)C(C)O5)C(O)C(C)O4)c(C)c(O)c3c(O)c2C(=O)[C@H]1OC1CC(OC2CC(OC3CC(C)(O)C(O)C(C)O3)C(O)C(C)O2)C(O)C(C)O1` (stereo not given in full), the growth is -16.7% (active).

With `Cc1ccc(C[As+](c2ccccc2)(c2ccccc2)c2ccccc2)cc1`, the growth is -24.3% (active).

Turning to `O=Cc1cn(Cc2ccccc2)c2ccccc12`, the growth is 2.33% (active).

With `ClCCN(CCCl)c1ccc(-n2cnc3c(Cl)ncnc32)cc1`, the growth is -43.5% (active).

For the molecule `CN1CCN(C(=O)COc2ccc(/C=C3\CC4C5CC=C6CC(Cl)CCC6(C)C5CCC4(C)C3=O)cc2)CC1` (stereo not given), the growth is 66.6% (inactive).

Take `N#CCC(=O)c1ccccc1`: the growth was 6.35% (active).

With `CC[C@@H](C)C(=O)O[C@H]1[C@H](O)[C@H]2[C@@H](CN3C[C@@H](C)CC[C@H]3[C@@]2(C)O)[C@@H]2C[C@]34O[C@]5(O)[C@@H](OC(=O)[C@@](C)(O)CC)CC[C@@]3(C)[C@@H]5[C@@H](OC(C)=O)[C@@H](OC(C)=O)[C@H]4[C@@]21O`, the growth is 90.6% (inactive).

Regarding `O=C(Nc1ccc(S(=O)(=O)F)cc1)Oc1ccccc1`, the growth was 97.6% (inactive).

On to `O=C(O)CC(Br)C(=O)CBr` (stereo not given), for which the growth was 105% (inactive).

As for `C[N+]1(C)CCCC1c1cccnc1` (stereo not given), the growth was 101% (inactive).

Regarding `O=C1NC(=O)C(=Cc2cn(CCCCCCn3c4ccccc4c(=O)c4ccccc43)c3ccccc23)C(=O)N1`, the growth was -26% (active).

`CNC(=O)CCl`: the growth is 100% (inactive).

Take `O=C1C=Cc2ccccc2C1=O`: the growth is 104% (inactive).

In the case of `CCOC(=O)[C@@H](C)C[C@H](Cc1ccccc1)NC(=O)c1nc([C@@H](C[C@H](C(C)C)N(C)C(=O)[C@@H](NC(=O)[C@H]2CCCCN2C)C(C)C)OC(C)=O)sc1CCOCc1ccccc1`, the growth is -48.6% (active).

`CN1CC2CCC(C1)C2=O`: the growth was 106% (inactive).

As for `COc1ccn(C)c(=O)c1C#N`, the growth was 102% (inactive).

`CCCCNCCc1ccccn1`: the growth was 117% (inactive).

Consider `CCOC(=O)CCN(C)C1=Nc2ccc(Cl)cc2C(c2ccccc2)=[N+]([O-])C1`, for which the growth was 93.7% (inactive).

`CC(=O)C(N)Cc1ccccc1` (stereo not given): the growth was 97% (inactive).

With `COc1ccc(C(O)(C(=O)O)c2ccc(OC)cc2)cc1`, the growth is 104% (inactive).

Regarding `C#COc1cccc(Nc2ncnc3cc(NC(=O)CF)ccc23)c1`, the growth is 80.2% [6.25 µM] (inactive).

`CCCCCCCCCCOc1ccc(C(=O)Oc2ccc(CSP3(=O)OCC4OC(n5ccc(=O)[nH]c5=O)C(F)C4OP(=O)(O)OCC4OC(n5cnc6c(N)ncnc65)C(F)C4O3)cc2)cc1` (stereo not given): the growth was 115% (inactive).

On to `C=CC1=C[C@@H]2[C@@H]3O[C@]4(CC[C@H](O4)[C@@H](C)C[C@@H](O)C3=O)C[C@H](O)C3=NCC[C@@]32CC1`, for which the growth was -56% (active).

For `CCCCCCCCCCCCCCCC[n+]1ccccc1`, the growth was -33.2% (active) and -13.9% (active).

As to `CC(C)c1cccc(C(C)C)c1O`, the growth is 101% (inactive) and 94.3% (inactive).

On to `C/C=C/CC(C)C(O)[C@H](NC(=O)[C@@H]1CCCN1C(=O)C(C)(C)NC(=O)CCCCCCC)C(=O)N[C@@](C)(CC)C(=O)N[C@@H](CCC(N)=O)C(=O)N[C@H](CCC(N)=O)C(=O)NC(C)(C)C(=O)NC(C)(C)C(=O)N[C@@H](CCC(N)=O)C(=O)N[C@H](CC(C)C)C(=O)N[C@H](CO)CC(C)C` (stereo not given in full), for which the growth was 106% (inactive) and -55.5% (active).

In the case of `CC(=O)/C=C/c1ccc2c(c1)OCO2`, the growth was 96.6% (inactive).

On to `NC(CCl)CCl`, for which the growth was 96.8% (inactive).

Consider `CNC(=O)O/N=C(/C)c1ccc(Cl)cc1`, for which the growth was 105% (inactive).

For `O[C@H](CN1CC1)[C@@H](O)CN1CC1`, the growth is 9.35% (active).

`COc1cc([C@@H]2c3cc4c(c(O)c3C[C@H]3COC(=O)[C@@H]32)OCO4)cc(OC)c1OC`: the growth was 5.12% (active).

In the case of `CC(C)CCC1C(=O)NC(=O)NC1=O`, the growth is 114% (inactive).

As to `C[C@@]1(CCCCCCCCCc2ccc(O)cc2)C[C@]2(C)OC(=O)C[C@@H]2OO1`, the growth is 64.8% (inactive).

In the case of `COc1cc(C=Nc2cc(Cl)cc(Cl)c2)ccc1N(CCCl)CCCl`, the growth is 36.3% (inactive).

For the molecule `Cc1cccc(N=C2c3cc([N+](=O)[O-])ccc3-c3c2cc([N+](=O)[O-])cc3[N+](=O)[O-])c1`, the growth is -24.4% (active).

`OCCCCCNC1CCCCC1`: the growth was 97.6% (inactive).

As for `COc1cccc2c1cc([N+](=O)[O-])c1c(C(=O)O)cc3c(c12)OCO3`, the growth was -46.6% (active) and 100% (inactive).
